# From PubChem
# HIF activator: HIF pathway transcriptional activation. U2OS HRE-luciferase reporter, luminescence; normalized: DMSO 0%, desferrioxamine 100%. 0.32% of 300,000 active. activation, % at 7.5 µM (by protocol);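 active = mean activation of at least 10% of the iron chelator positive control signal, with at least half of replicates also reaching 10%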
# Yeast superoxide: yeast age-related superoxide inhibition as caloric restriction mimetic; S. cerevisiae aged cells, superoxide DHE fluorescence; stronger effect = lower value; superoxide response (% of plate mean), % at 10 µM; 0.18% of 330,000 active;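 active = superoxide response under a set limit, about three screen SD below normal, cut at about 65% in these data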;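 note: yeast aged for seven days with compound at 30 °C before DHE staining; 100% = average MFI of all compound-treated wells on the plate with controls excluded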
# AHR act: activators of human aryl hydrocarbon receptor; 2.5% of 320,000 active; activation, % at 5 µM; P35869; AHR-responsive luciferase reporter cells, luminescence; AID 2796; in the data active = activation above about 47%;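 note: 0% = vehicle wells and 100% = reference agonist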
# PLCb3 inh: inhibitors of human phospholipase C beta3; Q01970; Purified PLC-beta3, fluorogenic substrate, fluorescence; inhibition, % at 12.2 µM; 0.18% of 370,000 active; AID 720704; in the data active = inhibition above about 11%;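 note: 0% = median of compound wells on plate and 100% = full blocker control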
# PLC-gamma1 inh: blocks human PLC-gamma1 enzyme activity; P19174; purified PLC-gamma1, fluorogenic substrate, fluorescence; AID 720700; 0.84% of 370,000 active; inhibition, % at 12.2 µM; in the data active = inhibition above about 9.5%
# Target sequence (P19174 whole entry, looked up): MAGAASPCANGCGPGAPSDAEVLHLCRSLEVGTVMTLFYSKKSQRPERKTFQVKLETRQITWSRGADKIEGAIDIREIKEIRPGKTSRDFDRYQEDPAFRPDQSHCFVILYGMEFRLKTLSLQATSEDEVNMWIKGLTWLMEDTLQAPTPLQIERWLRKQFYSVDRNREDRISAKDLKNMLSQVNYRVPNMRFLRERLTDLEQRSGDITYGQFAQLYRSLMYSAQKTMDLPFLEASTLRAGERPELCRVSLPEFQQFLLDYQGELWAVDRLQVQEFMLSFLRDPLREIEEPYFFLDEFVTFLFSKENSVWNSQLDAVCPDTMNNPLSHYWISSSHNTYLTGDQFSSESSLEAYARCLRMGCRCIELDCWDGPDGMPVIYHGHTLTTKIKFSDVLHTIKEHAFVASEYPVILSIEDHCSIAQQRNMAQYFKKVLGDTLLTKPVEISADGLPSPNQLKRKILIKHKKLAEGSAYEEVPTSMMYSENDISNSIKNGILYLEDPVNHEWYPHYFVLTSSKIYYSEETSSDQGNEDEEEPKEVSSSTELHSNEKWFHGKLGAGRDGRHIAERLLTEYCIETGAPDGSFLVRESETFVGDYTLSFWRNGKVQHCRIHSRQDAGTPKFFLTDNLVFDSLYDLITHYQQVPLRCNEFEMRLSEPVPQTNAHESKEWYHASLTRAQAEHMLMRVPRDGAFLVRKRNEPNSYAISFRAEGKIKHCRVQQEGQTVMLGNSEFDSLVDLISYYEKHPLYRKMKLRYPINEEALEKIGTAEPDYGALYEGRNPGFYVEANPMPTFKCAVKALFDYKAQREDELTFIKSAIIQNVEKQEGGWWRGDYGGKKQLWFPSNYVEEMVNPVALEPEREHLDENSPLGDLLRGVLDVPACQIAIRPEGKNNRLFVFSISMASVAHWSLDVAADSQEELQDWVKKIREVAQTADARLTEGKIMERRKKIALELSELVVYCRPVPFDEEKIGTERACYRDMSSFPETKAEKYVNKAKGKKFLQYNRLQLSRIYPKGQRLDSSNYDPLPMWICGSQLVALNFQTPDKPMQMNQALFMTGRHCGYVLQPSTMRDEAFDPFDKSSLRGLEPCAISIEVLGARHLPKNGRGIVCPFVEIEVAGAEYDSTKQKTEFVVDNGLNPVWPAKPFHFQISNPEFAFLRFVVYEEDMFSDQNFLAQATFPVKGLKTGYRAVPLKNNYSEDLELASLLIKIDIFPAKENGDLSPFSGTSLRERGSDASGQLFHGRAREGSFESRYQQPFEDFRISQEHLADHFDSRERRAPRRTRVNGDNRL
# sPLA2-III inh: Blocks human group III sPLA2 activity; Q9NZ20; QFRET BODIPY PC-A2 liposome hydrolysis, fluorescence; inhibition, % at 12.2 µM; 0.56% of 370,000 active; AID 743126;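 active = inhibition above mean plus 3 SD of compounds lying within the high and low control bounds, cut at about 19% in these data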;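 note: 0% = median of test compound wells and 100% = no enzyme DMSO wells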
# Superoxide pick: confirmation of caloric restriction mimetics inhibiting yeast age-related superoxide | shares compounds with Yeast superoxide | S. cerevisiae aging, superoxide DHE fluorescence; stronger effect = lower value | superoxide response (% of plate), % at 10 µM | 1% of 850 active | AID 434994;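 active = superoxide signal below 65% of the plate average of sample wells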;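 note: cells aged with compound for 7 days at 30 degrees C before staining; 100% equals mean DHE fluorescence of all compound wells on the plate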
# DHE counter: compound alters DHE oxidation or fluorescence in yeast; shares compounds with Yeast superoxide; S. cerevisiae BY4741, flow cytometry; stronger effect = lower value; fluorescence response, % at 10 µM; 850 tested, under 10 active;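 active = fluorescence response below 15%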;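 note: percent of the mean fluorescence averaged over all compound wells on the plate; lower means stronger quenching of DHE signal or ROS scavenging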
# Numbers without * were called inactive; · = no result given. Sampled rows, rich in hits. Any-hit rate of the full collection: about 3.9%.
SMILES,HIF activator,Yeast superoxide,AHR act,PLCb3 inh,PLC-gamma1 inh,sPLA2-III inh,Superoxide pick,DHE counter
Clc1ccccc1-c1nnc2sc(-c3ccncc3)nn12,1,93,17,-1,-3,1,·,·
Cc1cc(C)c(S(=O)(=O)Nc2ccc(O)cc2)c(C)c1,-1,94,-3,-1,-2,-23,121,121
COc1ccc(N2CCN(C(=O)c3cccnc3)CC2)c([N+](=O)[O-])c1,0,98,3,-3,-1,1,101,94
O=C(CN1CCN(C(=O)c2c(F)cccc2F)CC1)Nc1ccccc1C(F)(F)F,-2,52*,0,-1,2,14,108,110
Cc1cc(C)n2nc(-c3ccccc3)c(-c3ccccc3)c2n1,0,93,4,-22,-13,2,95,92
COc1ccc(NC(=O)C2CC(=O)N(c3ccccc3F)C2)cc1S(=O)(=O)N1CCCCC1 (stereo not given),·,·,·,2,1,5,·,·
Cc1ccc(-c2nnc(Nc3ccc(C(N)=O)cc3)c3ccccc23)cc1S(=O)(=O)NCC1CCCO1 (stereo not given),0,95,4,-374,-335,-5,112,100
NS(=O)(=O)c1ccc(CCNC(=O)C(=O)NCC2OCCN2S(=O)(=O)c2cc(F)ccc2F)cc1 (stereo not given),0,63*,0,-5,0,6,97,101
Cc1ccc(C)c(C2C(=O)c3ccccc3C2=O)c1,-1,125,3,-5,-1,-4,·,·
COc1ccc(CC(N)c2csc(NC(=O)c3cccs3)n2)cc1 (stereo not given),·,·,·,-12,-11,6,·,·
CCS(=O)(=O)N1CCc2nc(-c3ccccc3)sc2C1,-16,46*,-4,2,-3,1,99,93
CC1CCCCN1S(=O)(=O)c1ccc(C(=O)Nc2nnc(-c3ccco3)o2)cc1 (stereo not given),0,102,-1,-10,-1,-15,99,91
O=C(Nc1ccccc1)c1ccc(C(=O)Nc2ccccc2)nc1,1,115,1,3,3,1,·,·
CN(Cc1ccccc1)C(=O)[C@@H]1CCCN1C(=O)[C@@H]1CCCN1C(=O)OC(C)(C)C,·,·,·,1,-2,0,·,·
CC(=O)N1CCN(C(=O)c2ccc(CNC(=O)c3cccc(Br)c3)cc2)CC1,·,·,·,1,2,1,·,·
O=C(N/N=C/c1ccco1)c1ccc(NC(=O)c2ccccc2Cl)cc1,0,84,-2,-4,-4,7,·,·
COc1ccc(NC(=O)c2ccc(S(=O)(=O)N3CCOCC3)o2)cc1,0,64*,34,-3,0,2,95,91
Cc1ccc(-c2nnc(Nc3ccc4c(c3)OCO4)c3ccccc23)cc1S(N)(=O)=O,0,110,36,-12,-10,-7,99,94
CNC(=O)COc1ccc(Nc2nnc(-c3ccc(C)c(S(N)(=O)=O)c3)c3ccccc23)cc1,-13,42*,0,-19,-13,7,101,92
C=C1CCC[C@]2(C)C[C@H]3OC(=O)C(CNCCN(C)C)[C@H]3CC12 (stereo not given in full),1,95,1,0,4,0,·,·
Nn1c(SCC(=O)Nc2ccc(C(=O)O)cc2)nnc1-c1ccco1,·,·,·,0,2,-2,·,·
COc1ccccc1C1=NN(C(=O)c2ccccc2)C(c2ccc(Br)cc2)C1 (stereo not given),-21,60*,13,-2,4,-1,101,98
CC(=O)c1c(-c2ccccc2)c2cc([N+](=O)[O-])ccc2[nH]c1=O,-8,59*,4,-2,4,-3,111,106
O=C(O)CN(c1ccccc1F)S(=O)(=O)c1ccccc1,0,95,-1,2,3,3,94,94
O=C(N/N=C/c1ccncc1)c1cc2ccccc2cc1O,2,96,·,-21,-6,-7,·,·
SMILES,HIF activator,Yeast superoxide,AHR act,PLCb3 inh,PLC-gamma1 inh,sPLA2-III inh,Superoxide pick,DHE counter
O=C(CN(c1ccc2c(c1)OCCO2)S(=O)(=O)c1ccccc1)NCc1ccc(Cl)cc1,0,62*,7,2,0,-14,102,91
COc1ccccc1CNC(=O)CNC(=O)N1CC(=O)Nc2ccccc21,1,82,5,2,0,5,·,·
COc1ccc(CC(=O)Nc2ccc(-c3csc(C)n3)cc2)cc1,0,100,-6,1,-1,-8,·,·
CC(NC(=O)CNC(=S)N(Cc1ccccc1)Cc1cccnc1)c1ccccc1 (stereo not given),-1,100,0,-3,1,-1,·,·
COc1ccc(-c2ccc3c(c2)O[C@H](CN(C)C(=O)Nc2ccccc2F)[C@@H](C)CN([C@H](C)CO)S3(=O)=O)cc1,·,·,·,6,3,-28,·,·
O=C(Cn1ncc(Cl)c(Cl)c1=O)NC(=O)NC1CCCCC1,·,113,2,-8,1,-4,·,·
COc1ccc(NC(=O)N(C)C[C@@H]2OCCCC[C@@H](C)Oc3ccc(NS(C)(=O)=O)cc3C(=O)N([C@H](C)CO)C[C@@H]2C)cc1,·,·,·,-1,2,8,·,·
Cc1sc2nc(SCC(=O)c3ccc(O)c(O)c3)n(C)c(=O)c2c1C,·,·,·,-1,-2,7,·,·
CN1C(=O)NC(=O)C1c1ccccc1 (stereo not given),·,·,·,-2,2,10,·,·
O=C(/C=C/c1ccccc1)NC(=S)NNC(=O)Cc1cccs1,0,50*,49*,-33,-15,16,87,88
Cc1ccc(OCC(=O)N/N=C\c2cn(C)c3ccccc23)c([N+](=O)[O-])c1,-1,111,24,4,-3,1,·,·
Cc1n[nH]c(C)c1S(=O)(=O)NCCc1cccc(F)c1,·,·,·,-4,0,6,·,·
Cc1ccc(C(=O)N2CCCCC2)cc1S(=O)(=O)N1CCCC1,1,100,-2,-5,7,1,·,·
CCCCC(=O)N1CCN(C(=O)c2ccc3nc(C)n(C4CCCC4)c3c2)CC1,·,·,·,0,-1,13,·,·
O=C(CCCOc1ccccc1)Nc1ccc(Cl)cn1,1,58*,1,-2,-2,-2,96,89
O=C(NCc1ccc(Cl)cc1)C1CCC(CNc2c(N3CCCCC3)c(=O)c2=O)CC1 (stereo not given),0,102,-4,3,2,2,·,·
CCCCCCn1c(=O)n2n(c1=O)C[C@]1(OC(=O)NCC3CCCCC3)CN(S(=O)(=O)c3ccc(C)cc3)C[C@]1(O)C2,·,·,·,3,0,8,·,·
Oc1ccc(-c2nc(=S)[nH][nH]2)cc1,·,80,8,-4,1,2,·,·
